Source: PubChem BioAssay (National Center for Advancing Translational Sciences (NCATS))
SMN2 splice enh: SMN2 splice variant enhancement. AID 1458. Potency, µM (titrated, usually from 46.1 µM), for the others: top-dose activity change, positive = activation, usual class: activators. 210,000 compounds, 2.8% hits. HEK293 SMN2-luciferase splicing reporter, luminescence, 30-36 h; note: % of control where 0% means no effect; nearly all actives have a fitted effect of over 55% in size
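HEK293 cells carry an SMN2 minigene-luciferase reporter in which exon 7 inclusion puts luciferase in frame. Cells were seeded at 2000 cells/well, attached for 10-12 hours, then exposed to compounds for 30-36 hours at 37C before ONE-Glo luminescence.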
ELG1 genotox: genotoxicity induction in ELG1-luciferase HEK293T cells | Potency, µM (titrated, usually from 46 µM), for the others: at the top dose activity change, positive = activation, most hits filed as activators | AID 504466 | HEK293T ELG1-luciferase reporter, luminescence, 16 h | 330,000 compounds, 1.3% hits; note: % of control where 0% means no effect; nearly all actives have a fitted effect of over 60% in size
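ELG1-luciferase HEK293T cells, 2,000/well; compound pinned in; 16 hr, 37 °C, 5% CO2; ONE-Glo, 30 min RT; luminescence on CCD imager.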
NPC1 prom act: activators of NPC1 promoter | Huh7 NPC1 promoter luciferase reporter, 24 h | Potency, µM (highest dose often 9.22 µM), inactives show at the top dose activation, usual class: activators | 320,000 compounds, 2.4% hits | AID 485313; note: % of control where 0% means no effect; nearly all actives have a fitted effect of over 60% in size
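Luminescence read-out of NPC1 promoter-driven luciferase in stably transfected Huh7 cells; compounds delivered in DMSO and left 24 h at 37C, 5% CO2, qHTS titration format.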
FLuc modulator: inhibits or activates purified firefly luciferase, miR-21 counter-screen. 360,000 compounds, 6.9% hits. P08659. AID 588342. purified FLuc, Km substrates, luminescence inhibition. Potency, µM (highest dose often 57.5 µM), for the others: at the top dose activity change, negative = inhibition, usual class: inhibitors;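 note: plate controls were vehicle for no effect and reference inhibitor for full effect; nearly all actives have a fitted effect of over 55% in size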
Target sequence (P08659 whole entry, looked up): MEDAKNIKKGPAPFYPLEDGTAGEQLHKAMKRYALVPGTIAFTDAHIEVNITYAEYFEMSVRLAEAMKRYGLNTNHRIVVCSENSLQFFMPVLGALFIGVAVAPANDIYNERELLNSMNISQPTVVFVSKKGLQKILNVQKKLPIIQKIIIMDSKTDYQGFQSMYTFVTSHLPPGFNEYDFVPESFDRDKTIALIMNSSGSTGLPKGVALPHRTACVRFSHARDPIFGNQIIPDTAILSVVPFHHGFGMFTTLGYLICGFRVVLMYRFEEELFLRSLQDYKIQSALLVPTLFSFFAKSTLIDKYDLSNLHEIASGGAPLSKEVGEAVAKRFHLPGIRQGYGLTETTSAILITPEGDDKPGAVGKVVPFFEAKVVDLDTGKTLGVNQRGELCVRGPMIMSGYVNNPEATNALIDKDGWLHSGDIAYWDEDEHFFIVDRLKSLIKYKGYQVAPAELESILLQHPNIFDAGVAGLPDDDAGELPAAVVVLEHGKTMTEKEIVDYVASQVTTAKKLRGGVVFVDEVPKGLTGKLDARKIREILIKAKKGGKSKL
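Purified P. pyralis luciferase, 10 nM final, with Km-level 10 uM D-luciferin and 10 uM ATP in 50 mM Tris acetate pH 7.5, 10 mM Mg acetate, 0.01% Tween-20, 0.05% BSA; 6-point qHTS titration about 60 µM downward; luminescence read.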
Rab9 promoter act: activators of Rab9 promoter; Huh7 Rab9 promoter-luciferase reporter, luminescence, 24 h; Potency, µM (highest dose often 9.22 µM), for inactives: at the top dose activation, negative = inhibition, actives largely listed as activators; 320,000 compounds, 2.8% hits; AID 485297; note: % of control where 0% means no effect; nearly all actives have a fitted effect of over 60% in size
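Luminescence from Amplite-detected luciferase (10 minutes, ambient) reports Rab9 promoter activation. Before that, stable Rab9-luciferase Huh7 cells (1500/well, reduced-serum OP-MEM I plus 10% FBS) were exposed to compound for 24 hours at 37C.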
The depositor's hits bear a star; ? = inconclusive; . = no result given; [ ] = remark or other dose. Shown are actives, neighbours in structure and some others; about 7.5% of the full set was active somewhere. Calls come from the whole dose curve; as a rule, active = well fitted curve in the direction sought with a large enough effect; inconclusive = small, poorly fitted or top-dose-only effect, or another doubt; inactive = no such curve, though single readings can be large; an effect the other way counts as inactive or inconclusive. Potency is the fitted concentration of half-maximal effect.

SMILES	SMN2 splice enh	ELG1 genotox	NPC1 prom act	FLuc modulator	Rab9 promoter act
COc1cc2c(cc1OC)CN(c1ccc3ccccc3n1)CC2	.	?	16%	?	18%
Cc1ccc(-c2nn(C)c(=O)c3ccccc23)cc1S(=O)(=O)N1CCCC1	13%	16µM*	-4%	0%	-1%
O=C1/C(=C/c2cccnc2)Sc2ccccc21	-2%	5%	-2%	9.5µM*	-4%
COC(=O)c1sc(-c2ccc(Cl)cc2)cc1N	.	?	2.2µM*	6.7µM*	2.5µM*
Cc1nc(-c2ccc(Cl)cc2)sc1C1(C)CC(c2cccc(F)c2)=NO1 (configuration not stated)	.	14%	14%	24µM*	-4%
CCc1ccc(/C=C2\Oc3c(ccc(O)c3CN3CCN(C)CC3)C2=O)cc1	.	8%	?	12µM*	0%
O=C(Nc1cccc(Cl)c1)NC1CCCCC1	29%	8%	?	?	?
CSc1cccc(-c2nnc(NC(=O)c3cccc(N4C(=O)CCC4=O)c3)o2)c1	.	-10%	0%	27µM*	-3%
O=C(Nc1nc(-c2cc3ccccc3oc2=O)cs1)c1ccc(Br)o1	28%	4%	10%	6%	4%
O=C(O)c1cccc(S(=O)(=O)Nc2ccccc2N2CCOCC2)c1	.	-2%	-3%	0%	-4%
CCc1ccc(NC(=O)c2sc3nc(-c4ccccc4)cn3c2C)cc1	.	.	.	0%	.
CC(NC(=O)c1csc2ccccc12)C1CCCO1 (configuration not stated)	15%	?	12%	-11%	2%
O=C(N/C=C/c1ccco1)Nc1cccc(Cl)c1	.	-1%	16%	27µM*	19%
Cc1cc(C(=O)N/N=C/c2ccncc2)c(C)o1	.	0%	-3%	?	1%
Cc1nc2c(ccc3c2ccc2nc(C)sc23)s1	13%	?	?	?	?
Cc1ccc(N=Nc2c(C)[nH]n(C(N)=S)c2=O)cc1	18µM*	16µM*	?	2.7µM*	3.2µM*
CCOC(=O)c1c(NC(=O)c2cc(=O)c3cc(Cl)ccc3o2)sc(C)c1C	2%	.	.	1%	.
Cc1[nH]n(-c2ccccc2)c(=O)c1C=Nc1ccc(S(=O)(=O)Nc2nccs2)cc1	-17%	-8%	-2%	2%	1%
COc1cccc(NC(=O)COC(=O)c2ccc3c(c2)OCO3)c1	.	1%	-1%	-14%	0%
CCC(C)(C)c1ccc(Oc2ccc(N)cc2)cc1	-19%	-11%	-44%	?	-53%
CC(=C/c1ccc(C(C)C)cc1)/C=N/NC(=O)CSc1ccccn1	3%[1.84 µM]	?	?	?	2.8µM*
COc1ccc(-n2nnnc2S(=O)(=O)CC(=O)N2CCCCC2)cc1	-101%	10%	-7%	2%	-25%
COCCn1c(C)cc(C(=O)CSc2nc3ccccc3o2)c1C	7.9µM*	?	0.63µM*	1.3µM*	0.35µM*
CCOC(=O)Cc1csc(NC(=O)Nc2ccc(F)cc2)n1	.	-10%	4%	11µM*	-1%
O=C(CSc1nc2ccc(Cl)cc2o1)NCc1ccc2c(c1)OCO2	-2%	-1%	14%	2%	1%
SMILES	SMN2 splice enh	ELG1 genotox	NPC1 prom act	FLuc modulator	Rab9 promoter act
Cc1ccc(-c2cc(C(=O)NCC(c3ccccc3)N(C)C)c3ccccc3n2)o1 (configuration not stated)	.	2%	.	.	.
Cc1cccc(C)c1OCC(=O)Nc1cccc(-c2nnc(-c3ccccc3)o2)c1	.	-7%	3%	?	6%
Cn1cc(Cl)c(C(=O)N/N=C/c2ccc3c4c(cccc24)CC3)n1	.	?	2µM*	0.54µM*	1.4µM*
COC(=O)c1ccc(OCCOc2ccccc2)cc1	-5%	?	15%	15µM*	?
CCOc1cccc(C(=O)Nc2ccc3c(c2)OCCO3)c1	.	2.3µM*	?	1.5µM*	?
COc1cc(OC)cc(OC(=O)c2ccc3c(=O)n4c(nc3c2)CCC4)c1	.	4%	3%	15µM*	0%
CCS(=O)(=O)N1CCN(c2ccc(C(=O)NC34CC5CC(CC(C5)C3)C4)cc2[N+](=O)[O-])CC1	-5%	-3%	-7%	?	-6%
COc1ccc(CNC(=O)CC23CC4CC(CC(C4)C2)C3)cc1OC	.	0%	-1%	15µM*	-2%
CC(=O)c1sc(N/N=C\c2ccc(N(C)C)cc2)nc1C	.	4.6µM*	1.3µM*	1.3µM*	2.5µM*
